Assay [1] in a line: inhibitors of TNFa-induced NFkB p65 translocation, primary screen, imaging, HUVEC, MLSMR starter and 10KST1 sets (AID 438;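 active means inhibition above 20% together with a positive visual image hit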;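 further: compound added about 3h40 before a 20 min TNFalpha stimulation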;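 on inhibition: signal is the nuclear over cytoplasmic p65 intensity ratio per well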). Conditions: HUVEC TNFa-induced p65 nuclear translocation; cell count: measured here: nuclei count (cytotoxicity indicator), at 2.08 µM; inhibition: at 2 µM, stronger effect = higher value, 0% TNFa-plus-vehicle, 100% no-TNFa wells.
Assay [2] is described as follows: inhibitors of mutant huntingtin aggregation, primary screen, imaging, exon1htt(103Q)mCFP cells, high-content imaging (AID 483;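 active means visual image review flags a hit and inhibition of aggregation exceeds 20%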;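 further: compound exposure lasted 3 days before fixation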;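 on nuclei count: percent of the per-plate median nuclei count of sample wells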). Conditions: exon1htt(103Q)mCFP cell line, aggregate imaging, at 2 µM; inhibition of aggregation: stronger effect = higher value; nuclei count: measured here: cell count, toxicity.
The nature of assay [3]: inhibitors of E-selectin induction by TNFa, primary screen, imaging, HUVEC, immunofluorescence, MLSMR starter and 10KST1 sets (AID 487;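 active means visually confirmed hit in the image check and inhibition above 20%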;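 on inhibition: signal is fraction of cell area covered by stained E-selectin grains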;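 on nuclei count: 100% = median nuclei count of all wells on the same plate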). Conditions: HUVEC TNFalpha-induced E-selectin immunofluorescence imaging, at 2 µM; inhibition: stronger effect = higher value; nuclei count: measured here: cell number, toxicity.
The target of assay [4] is Voltage-gated potassium channel subunit beta-2 (Rattus norvegicus) (UniProt P62483). Briefly: KvBeta enzyme negative modulators, primary screen, biochemical, NADPH fluorescence (AID 622).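 Further: slope of raw intensity against log time taken from 70 to 1610 s.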 The settings on record: recombinant KvBeta, 4-cyanobenzaldehyde reduction, at 10 µM, stronger effect = higher value.
Chain of Voltage-gated potassium channel subunit beta-2 (Rattus norvegicus) (P62483 whole entry, looked up): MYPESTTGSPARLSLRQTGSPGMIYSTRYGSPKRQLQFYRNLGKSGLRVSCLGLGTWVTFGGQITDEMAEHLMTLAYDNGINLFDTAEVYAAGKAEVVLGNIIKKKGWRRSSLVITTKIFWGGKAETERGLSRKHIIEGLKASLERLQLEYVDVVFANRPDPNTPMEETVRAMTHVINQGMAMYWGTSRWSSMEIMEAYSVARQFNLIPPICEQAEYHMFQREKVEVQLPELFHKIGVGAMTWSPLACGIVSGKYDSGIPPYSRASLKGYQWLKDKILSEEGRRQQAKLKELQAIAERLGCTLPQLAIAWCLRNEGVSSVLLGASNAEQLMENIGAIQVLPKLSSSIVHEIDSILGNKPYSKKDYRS
Assay [5] has the same target. Briefly: KvBeta positive modulators, primary screen, biochemical, NADPH fluorescence (AID 623;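 active means NADPH fluorescence slope more negative than the mean of all samples by about 3 SD, 99.7% confidence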;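 further: fluorescence intensity change per second fitted from 20 to 320 s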). The settings on record: Recombinant KvBeta, NADPH fluorescence decrease slope, 10 min; at 10 µM; stronger effect = lower value.
In assay [6] the target is Alpha-2C adrenergic receptor (Homo sapiens) (UniProt P18825). The assay can be described thus: modulators of alpha2C/GIRK thallium flux, primary screen, cell-based, HEK293 alpha2C/GIRK1/2 (AID 624;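 active means fluorescence slope after compound addition differing from the mean of all screened samples at 99.7% confidence, in either direction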;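 further: slope of fluorescence ratio to pre-addition baseline per second over 15 to 24 s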). Conditions: thallium flux BTC fluorescence, at 10 µM, actives lie on both sides.
Chain of Alpha-2C adrenergic receptor (Homo sapiens) (P18825 whole entry, looked up): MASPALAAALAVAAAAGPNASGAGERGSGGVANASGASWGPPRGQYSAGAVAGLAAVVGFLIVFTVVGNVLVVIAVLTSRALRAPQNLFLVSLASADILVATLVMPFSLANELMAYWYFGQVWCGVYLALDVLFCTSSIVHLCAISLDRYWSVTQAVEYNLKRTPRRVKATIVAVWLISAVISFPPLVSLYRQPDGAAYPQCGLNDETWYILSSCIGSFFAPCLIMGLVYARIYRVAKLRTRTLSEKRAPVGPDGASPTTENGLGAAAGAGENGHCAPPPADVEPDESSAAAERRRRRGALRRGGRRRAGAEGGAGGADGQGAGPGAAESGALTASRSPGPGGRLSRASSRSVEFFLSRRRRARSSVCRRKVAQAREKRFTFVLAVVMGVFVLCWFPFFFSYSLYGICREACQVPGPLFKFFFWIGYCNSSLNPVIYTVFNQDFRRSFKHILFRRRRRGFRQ
Assay [7] is described as follows: inhibitors of Sendai virus-induced IRF3 signaling, primary screen, TLR/RLR signaling modifier project, cell-based, Sendai virus stimulus, luciferase, 10K MLSCN set (AID 602276;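 active means inhibition at or above 50% at 10 µM; inactive means inhibition below 50%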;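 further: firefly luciferase from ISG56 promoter only with Renilla not read in this screen; 0% = Sendai virus plus DMSO and 100% = medium plus DMSO without virus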). The settings on record: HEK293 RL24 IRF3 luciferase reporter, at 10 µM, stronger effect = higher value.
Assay [8] can be described thus: inhibitors of poly I:C-induced TLR3 signaling, primary screen, cell-based, poly I:C stimulus, luciferase, 10K MLSCN set (AID 602277;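 active means inhibition of the reporter signal at or above 50%; inactive means inhibition below 50%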). Conditions: HEK293-TLR3 RL24 IRF3 luciferase reporter, at 10 µM, stronger effect = higher value. For orientation: Reporter assays use an easily measured gene product as a stand-in for the process of interest.

The source made the active and inactive calls.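 How the source made its calls, unless noted: active means fluorescence slope higher than the sample average by over 3 SD (cut at about -0.22 in these data, passing the limit was not always enough); inactive means the rest.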

For `CCCCOC(=O)c1cccc(NC(=O)CC)c1`, the cell count in assay [1] was 667. In addition, the inhibition was -22.3% (inactive) in assay [1], 16.4% (inactive) in assay [3], -34.7% (inactive) in assay [7] and -123% (inactive) in assay [8]. Moreover, the inhibition of aggregation in assay [2] was -8.8% (inactive). Moreover, the nuclei count is 97.1% in assay [2] and 110% in assay [3]. Moreover, the fluorescence slope in assay [4] is -0.557 (inactive). Besides, the NADPH fluorescence slope in assay [5] was 4e-05 (inactive). The slope in assay [6] is 0.00523 (inactive).
For the compound `CC(=O)C1=C(C)OC(N)=C(C#N)C1c1ccncc1` (stereo not drawn), the cell count in assay [1] worked out at 322. Also, the inhibition in assay [1] was 3.7% (inactive); in assay [3], 39.3% (inactive); in assay [7], 12.5% (inactive); in assay [8], 16.8% (inactive). The inhibition of aggregation in assay [2] is -14.4% (inactive). Also, the results for the nuclei count in assay [2] and in assay [3] were 97.8% and 112%, respectively. The fluorescence slope in assay [4] is -0.616 (inactive). Also, the NADPH fluorescence slope in assay [5] was -5.3e-05 (inactive). Besides, the slope in assay [6] is 0.004 (inactive).
Regarding `O=C(OCC(=O)c1cccs1)C1=COCCO1`, the cell count in assay [1] came out at 656. In addition, the inhibition was -7.6% (inactive) in assay [1], 5.3% (inactive) in assay [3], -24.9% (inactive) in assay [7] and -83.1% (inactive) in assay [8]. Further, in assay [2], the inhibition of aggregation was -9.8% (inactive). In addition, the results for the nuclei count in assay [2] and in assay [3] were 105% and 119%, respectively. For the same compound, the fluorescence slope in assay [4] is -0.345 (inactive). Further, the NADPH fluorescence slope in assay [5] is -2.7e-05 (inactive). Also, the slope in assay [6] was 0.00586 (inactive).
Turning to `COc1ccc(C)cc1NC(=O)c1nnn(Cc2cccc(F)c2)c1N`, in assay [1], the cell count was 610. Further, the inhibition in assay [1] is -0.2% (inactive); in assay [3], -31.3% (inactive); in assay [7], 40.9% (inactive); in assay [8] it was 1.2% (inactive). Further, the inhibition of aggregation in assay [2] is 6.4% (inactive). For the same compound, the figures for the nuclei count in assay [2] and in assay [3] were 100% and 127%, respectively. The fluorescence slope in assay [4] was -0.513 (inactive). The NADPH fluorescence slope in assay [5] was -2.7e-05 (inactive). Also, the slope in assay [6] was 0.00668 (inactive).
Consider `Cc1cc(C)cc(NC(=O)c2nnn(Cc3cc(C)ccc3C)c2N)c1`, for which, in assay [1], the cell count came out at 598. In addition, the inhibition is 8.7% (inactive) in assay [1], -5.5% (inactive) in assay [3], 44.9% (inactive) in assay [7] and 14.5% (inactive) in assay [8]. The inhibition of aggregation in assay [2] was -15.9% (inactive). The results for the nuclei count in assay [2] and in assay [3] were 90.3% and 125%, respectively. The fluorescence slope in assay [4] is -0.564 (inactive). In addition, the NADPH fluorescence slope in assay [5] was -3.4e-05 (inactive). The slope in assay [6] is 0.00689 (inactive).
Consider `CCOC(=O)CSc1nc2cc(C(=O)N3CCC(C(N)=O)CC3)ccc2c(=O)n1-c1ccccc1`, for which the cell count in assay [1] was 391. For the same compound, the inhibition in assay [1] is 4.8% (inactive); in assay [3], -26.1% (inactive); in assay [7] it was 10.8% (inactive); in assay [8] it was 9.87% (inactive). Further, in assay [2], the inhibition of aggregation is -5.8% (inactive). The nuclei count in assay [2] was 93.5%; in assay [3] it was 95.3%. Besides, the fluorescence slope in assay [4] was -0.37 (inactive). For the same compound, in assay [5], the NADPH fluorescence slope is -5.8e-05 (inactive). The slope in assay [6] was 0.00452 (inactive).
With `CN(C1CCCCC1)S(=O)(=O)c1ccc(S(=O)(=O)N2CCCC2)cc1`, the cell count in assay [1] is 737. Also, the inhibition in assay [1] is -10.5% (inactive); in assay [3], -78.3% (inactive); in assay [7] it was 16.1% (inactive); in assay [8] it was 21.2% (inactive). Also, the inhibition of aggregation in assay [2] was -9.6% (inactive). Besides, the nuclei count in assay [2] stood at 100%; in assay [3] it was 126%. The fluorescence slope in assay [4] is -0.432 (inactive). Also, the NADPH fluorescence slope in assay [5] is -2.1e-05 (inactive). Also, the slope in assay [6] was 0.00521 (inactive).
On to `O=c1cc(CN2CCN(c3ccc(F)cc3)CC2)nc2sccn12`, for which the cell count in assay [1] was 280. Besides, the inhibition is 3.4% (inactive) in assay [1], -8.5% (inactive) in assay [3], -6.74% (inactive) in assay [7] and 0.252% (inactive) in assay [8]. Further, the inhibition of aggregation in assay [2] is 19.5% (inactive). Moreover, the nuclei count in assay [2] was found to be 95%; in assay [3], 109%. The fluorescence slope in assay [4] is -0.477 (inactive). In assay [5], the NADPH fluorescence slope was 2.3e-05 (inactive). The slope in assay [6] is 0.00346 (inactive).
Turning to `Cc1nc(-c2cccc(-c3noc(C)n3)c2)no1`, the cell count in assay [1] was determined as 341. Moreover, the inhibition was 2.2% (inactive) in assay [1], 11.4% (inactive) in assay [3], -12.8% (inactive) in assay [7] and -3.56% (inactive) in assay [8]. For the same compound, in assay [2], the inhibition of aggregation is -8.5% (inactive). In addition, the results for the nuclei count in assay [2] and in assay [3] were 105% and 108%, respectively. The fluorescence slope in assay [4] was -0.473 (inactive). Besides, the NADPH fluorescence slope in assay [5] is -4.9e-05 (inactive). Moreover, in assay [6], the slope was 0.00665 (inactive).
For `CCN(CC)CCCNC1CCS(=O)(=O)C1` (stereo not drawn), in assay [1], the cell count was determined as 730. Besides, the inhibition was -7.4% (inactive) in assay [1], -19.7% (inactive) in assay [3], 2.02% (inactive) in assay [7] and 13.2% (inactive) in assay [8]. Besides, the inhibition of aggregation in assay [2] is 10.5% (inactive). The nuclei count in assay [2] stood at 126%; in assay [3], 118%. Further, the fluorescence slope in assay [4] is -0.502 (inactive). Also, the NADPH fluorescence slope in assay [5] is -6.6e-05 (inactive). Further, the slope in assay [6] is 0.00536 (inactive).
`O=C(c1cccc(C(=O)N2CCN(c3ccc(F)cc3)CC2)c1)N1CCN(c2ccc(F)cc2)CC1`: in assay [1], the cell count was found to be 692. Besides, the inhibition in assay [1] was 1.5% (inactive); in assay [3], -6.5% (inactive); in assay [7] it was -6.05% (inactive); in assay [8], -5.26% (inactive). The inhibition of aggregation in assay [2] was -21.7% (inactive). Also, the nuclei count in assay [2] was 68.1%; in assay [3], 92.8%. In addition, the fluorescence slope in assay [4] was -0.438 (inactive). The NADPH fluorescence slope in assay [5] is -9.2e-05 (inactive). In addition, the slope in assay [6] was 0.006 (inactive).
For the compound `COc1ccc(N(CC(=O)N2CCCCC2)S(=O)(=O)c2ccccc2)c(OC)c1`, the cell count in assay [1] amounted to 622. For the same compound, the inhibition in assay [1] was -7.8% (inactive); in assay [3], -218% (inactive); in assay [7], 12% (inactive); in assay [8] it was 26.9% (inactive). Besides, in assay [2], the inhibition of aggregation was -4.8% (inactive). Besides, the nuclei count in assay [2] came to 104%; in assay [3], 132%. Further, the fluorescence slope in assay [4] is -0.278 (inactive). The NADPH fluorescence slope in assay [5] was -7.4e-06 (inactive). For the same compound, the slope in assay [6] is 0.00613 (inactive).
Regarding `CC(=O)c1c(C)[nH]c(C(=O)OCc2nnc(-c3ccccc3)o2)c1C`, in assay [1], the cell count worked out at 757. The inhibition is -7.8% (inactive) in assay [1], -43.7% (inactive) in assay [3], 14.6% (inactive) in assay [7] and 12.4% (inactive) in assay [8]. Also, the inhibition of aggregation in assay [2] is -14.5% (inactive). In addition, the nuclei count in assay [2] is 122%; in assay [3], 110%. Further, in assay [4], the fluorescence slope is -0.639 (inactive). For the same compound, the NADPH fluorescence slope in assay [5] was 4.8e-05 (inactive). Besides, the slope in assay [6] is 0.00623 (inactive).

For orientation: inhibition means the change of the read-out against control, counted positive when it falls.

The values are drawn from PubChem BioAssay.
